Results on 40 compounds are retold here after PubChem BioAssay (NCI).

Molecules are shown by their SMILES. This is part of a sample that, as a whole, favours compounds with a hit. Of some 83,000 tested, about 20% had one in any assay.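 Plates (96-well) were seeded with cells, treated with compound at one concentration, and incubated for 48 hours before percent growth was determined.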 Active and inactive are the calls of the source. The calls were made as follows: active = growth percent below 10; inactive = the rest.

In this test the test system is MDA-MB-468 breast. Briefly: NCI-60 one-dose screen, 48 h (100 = growth as untreated, 0 = no growth, -100 = all killed). Particulars: 10 µM unless noted.
On to `CCCCCCCC/C=C\CCCCCCCCOc1ccccc1CC(=O)NCC[N+]1(C)CCOCC1`, for which the growth was 65.3% (inactive).
In the case of `N#Cc1cnc2ccc(-c3cnc4[nH]ncc4c3)cc2c1N1CCc2cc(F)c(Cl)cc21`, the growth is -19.8% (active).
Next, `CCCCCCCCCCCCCCCCCCOc1ccc(CC(=O)OCC[N+]2(C)CCCCC2)cc1`: 92.2% (inactive); `C=C(NC(=O)C(=C)NC(=O)c1csc(C2=NC3c4csc(n4)C4NC(=O)c5csc(n5)C(C(C)(O)C(C)O)NC(=O)C5CSC(=N5)C(=CC)NC(=O)C(C(C)O)NC(=O)c5csc(n5)C3(CC2)NC(=O)C(C)NC(=O)C(=C)NC(=O)C(C)NC(=O)C(C(C)CC)NC2C=Cc3c(C(C)O)cc(nc3C2O)C(=O)OC4C)n1)C(N)=O` (stereo not given): -55.6% (active).
For `O=[N+]([O-])c1ccc2nc3c4ccccc4c4ccccc4c3nc2c1`, the growth was 75.2% (inactive).
Next, `CC(C)(C)c1ccc(C(=O)Nc2sc3c(c2C(N)=O)CC/C(=N\O)C3)cc1`: 2.17% (active).
As to `O=C1/C(=C/c2ccc(O)cc2)COc2ccc(O)c(O)c21`, the growth was -2.18% (active).
Next, `COc1cccc2c1[C@H](OC)[C@]13O[C@@]1(C2=O)[C@H](O)[C@H](C)[C@@](O)(C(=O)[C@@H]1O[C@H]1C)[C@@H]3O`: -40.5% (active); `CC(=O)N1CC(=O)NC1=S`: 95.9% (inactive); `CCCCNC1=C(OCC)C(=O)c2ccccc2C1=O`: 56.3% (inactive).
As to `CC1(C)C2CC1C1(/C=N/NC(N)=S)C(C2)C(C#N)(C#N)C1(C#N)C#N` (stereo not given), the growth was 76.6% (inactive).
To `CC(C)=CCC[C@](C)(O)[C@H]1CC[C@]2(C)[C@@H]1CC[C@@H]1[C@@]3(C)CC/C(=N/O)C(C)(C)[C@@H]3CC[C@]12C` belongs -26.3% [100 µM] (active); to `CC(=O)OC(C)C(=O)NCC(C)O` (stereo not given), 105% (inactive); to `COC(=O)C1CCc2sc3ncnc(Nc4cn[nH]c4C(=O)Nc4ccc(CN5CCN(C)CC5)cc4)c3c21` (stereo not given), 37.3% (inactive).
Turning to `COc1ccc(-c2nsc3c2NC(=O)CC3c2ccc(F)cc2)cc1` (stereo not given), the growth was 1.54% (active).
Next, `O=C(NCCN1CCOCC1)Nc1ccc(-c2cc3c(Nc4ccc(Oc5cccc(C(F)(F)F)c5)c(Cl)c4)ncnc3s2)cc1`: -28.3% (active); `CCOC(=O)n1cc(-c2nonc2-c2cn(C)c3ncccc23)c2ccccc21`: -8.56% (active); `O=C(Nc1ccccc1O)c1ccc(CNC(=O)c2ccsc2Nc2ccnc(C(F)(F)F)c2)cc1`: -17.2% (active).
Next, `CCC(=O)Oc1c(C)cc(O)c2ccccc12`: 5.03% (active); `CS(=O)(=O)OCCN(CCOS(C)(=O)=O)c1ccc(/C=N/Nc2ccc([N+](=O)[O-])cc2[N+](=O)[O-])cc1`: 87.9% (inactive).
As for `CN(C)CCn1c2ccc(Br)cc2c2nc3ccccc3nc21`, the growth is 13% (inactive).
Next, `O=S(=O)(NCCNc1nccc(-c2c(-c3cccc(O)c3)nc3occn23)n1)c1ccc(Cl)cc1`: 97.9% (inactive); `CCN(CC)CCn1c2ccc(OC)cc2c2sc3cc(O)ccc3c(=O)c21`: 60.3% (inactive).
Turning to `CCc1nc2cc(/C=C/C(=O)NO)ccc2c(=O)n1CCc1ccc(OC)cc1`, the growth is 14.1% (inactive).
To `O=C(CCN1C(=O)/C(=C/c2ccc(O)cc2)SC1=S)Nc1ccc(Cl)cc1` belongs 95.3% (inactive).
Consider `CCn1c(SCC(=O)Nc2cccc(C(=O)/C=C/c3cc(OC)c(OC)c(OC)c3)c2)nc2ccccc2c1=O`, for which the growth was 31.8% (inactive).
`COc1ccc(C/C(C)=C(/c2ccc(OCCCN(C)C)cc2)c2ccc(OC(C)=O)cc2)cc1`: the growth was 63.8% (inactive).
To `CCOC(=O)c1sc2nc(-c3cccc(OC)c3)nc(N3CCOCC3)c2c1C` belongs 81.2% (inactive).
In the case of `C/C(=C(/c1ccc(O)cc1)c1ccc(Cl)cc1)c1ccccc1`, the growth is -71.9% (active).
To `CC(=O)[C@@]1(O)CC[C@H]2[C@@H]3CC[C@@H]4CC(=O)CC[C@]4(C)[C@H]3[C@@H](O)C[C@@]21C` belongs 94.6% (inactive); to `Cc1ccc(C(=O)Nc2ccc(CN3CCN(C)CC3)c(C(F)(F)F)c2)cc1C#Cc1cnc(N)cc1C#N`, -63.8% (active).
Regarding `C#CCN(Cc1ccc2nc(N)[nH]c(=O)c2c1)c1ccc(C(=O)NC(CCC(=O)O)C(=O)O)cc1` (stereo not given), the growth is 37.7% (inactive).
To `COCCNc1ccc2c3c(cccc13)C(=O)N(CCN(C)C)C2=O` belongs 45.2% (inactive).
To `Cc1ccc2c(n1)C(=O)C(Cl)=C(Nc1ccc(C(=O)OC(C)(C)C)cc1)C2=O` belongs -50.3% [9.25 µM] (active); to `CC(=O)c1ccc(C)c(N)c1`, 104% (inactive).
Turning to `COc1ccc(NC(=O)Nc2ccc(Nc3nc(C)cc(Nc4ccc(C)cc4)n3)cc2)cc1`, the growth is -68.9% (active).
Next, `CC1=C(C)C(=O)OC([C@](C)(O)[C@]2(O)CC[C@@]3(O)[C@@H]4C[C@H]5O[C@]56CC=CC(=O)[C@]6(C)[C@H]4CC[C@]23COC(=O)c2ccc(C)o2)C1` (stereo not given in full): -55.6% (active).
Consider `COC(=O)C(Cc1ccccc1)Nc1nc(NC(Cc2ccccc2)C(=O)OC)nc(N2CCOCC2)n1` (stereo not given), for which the growth is 108% (inactive).
As for `CCN(CC)CCCC(C)Nc1cc(-c2cccc(OC(F)(F)F)c2)nc2ccc(N3CCCC3)cc12` (stereo not given), the growth was -56.3% (active).
To `S=c1sc2c(Cl)nc(-c3cccnc3)nc2n1-c1ccccc1` belongs -34.2% (active).
